From PubChem BioAssay (NCI) come the findings set out here.

Test systems include T-47D breast; BT-549 breast; MDA-MB-435 melanoma; SW-620 colon; MCF7 breast; HCT-116 colon; HCC-2998 colon; KM12 colon.
Test in all cases: NCI-60 one-dose screen, 48 h (100 = growth as untreated, 0 = no growth, -100 = all killed)
What all share (conditions): 10 µM unless noted

Several values for one entry are separate records, joined by “and”; a condition that tells them apart may be missing. Equal values may be shown once. The panel holds about 83,000 compounds, 20% with a hit somewhere; the sample as a whole holds those more often.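 How to read the values: 0–100, growth inhibition (40 = 60% inhibited); 0, no net growth; -100 to 0, cell death (-40 = 40% of starting cells died; -100 = all dead).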 Activity calls are given as the source filed them. The calls were made as follows: active = growth percent below 10; inactive = the rest.

As for `Cn1ccnc1CN1CCSC(C(=O)Nc2ccccc2)C1` (stereo not drawn), the growth in the test with T-47D breast was 90.7% (inactive); in the test on BT-549 breast, 93.3% (inactive); in the test with MDA-MB-435 melanoma it was 92.2% (inactive); with SW-620 colon, 96.9% (inactive); with MCF7 breast, 91.6% (inactive); in the test with HCT-116 colon, 96.2% (inactive). Besides, the growth with HCC-2998 colon was 98.6% (inactive); in the test on KM12 colon, 97.7% (inactive).

As to `COc1ccc(C2Nc3nc(SC)nc(N)c3N=C3c4ccccc4CCC32)cc1` (stereo not drawn), the growth was 80% (inactive) with T-47D breast; 105% (inactive) in the test with BT-549 breast; 93.2% (inactive) with MDA-MB-435 melanoma; 76.1% (inactive) with SW-620 colon; 62.9% (inactive) with MCF7 breast; 51.5% (inactive) in the test on HCT-116 colon. Also, the growth is 103% (inactive) in the test with HCC-2998 colon and 85.9% (inactive) in the test on KM12 colon.

With `N#C/C(=C\c1ccccc1Cl)c1cc2ccccc2[nH]1`, the growth is 38% (inactive) in the test with T-47D breast; 89.1% (inactive) with BT-549 breast; 101% (inactive) in the test on MDA-MB-435 melanoma; 89% (inactive) with SW-620 colon; 36% (inactive) in the test on MCF7 breast; 87.4% (inactive) in the test on HCT-116 colon. For the same compound, the growth in the test with HCC-2998 colon is 111% (inactive); with KM12 colon, 82.6% (inactive).

Take `COc1ccc(C(=O)c2ccc(OC)c(OC)c2OC)cc1`: the growth with T-47D breast is 44.5% (inactive) and 36.2% (inactive); with BT-549 breast, 71.9% (inactive) and 50% (inactive); in the test with MDA-MB-435 melanoma it was -14.6% (active) and -29.5% (active); in the test with SW-620 colon, 15.6% (inactive) and 11.8% (inactive); in the test with MCF7 breast it was 25.4% (inactive) and 16.5% (inactive); with HCT-116 colon it was 30.5% (inactive) and 26.3% (inactive). Further, the growth was 57.3% (inactive) and 45.6% (inactive) in the test with HCC-2998 colon; 29.5% (inactive) and 24.7% (inactive) with KM12 colon.

For the compound `CC(C)(C)c1cc(NC(=O)Nc2ccc(-c3cn4c(n3)sc3cc(OCCN5CCOCC5)ccc34)cc2)no1`, the growth is -33% (active) and -23.2% (active) with T-47D breast; 4.32% (active) and 9.08% (active) in the test on BT-549 breast; 65.1% (inactive) and 31.5% (inactive) with MDA-MB-435 melanoma; 49.9% (inactive) and 21.1% (inactive) in the test on SW-620 colon; 9.99% (active) and 22.3% (inactive) with MCF7 breast; 8.69% (active) and 14.3% (inactive) in the test with HCT-116 colon. In addition, the growth was 39.1% (inactive) and 56.4% (inactive) with HCC-2998 colon; 13.7% (inactive) and 9.16% (active) with KM12 colon.

Consider `O=C(c1ccc(Nc2nccc(NCCCNc3ccnc4cc(Cl)ccc34)n2)cc1)N1CCCCC1`, for which the growth with T-47D breast was 54.3% (inactive); in the test with BT-549 breast, 64.9% (inactive); in the test with MDA-MB-435 melanoma, 34.1% (inactive); in the test on SW-620 colon it was 26.3% (inactive); in the test with MCF7 breast it was 23.1% (inactive); with HCT-116 colon, 26.7% (inactive). Moreover, the growth was 26% (inactive) in the test on HCC-2998 colon and 37.5% (inactive) in the test on KM12 colon.

`COc1cc(N=Nc2ccc(O)c3ncccc23)c2ncccc2c1`: the growth in the test with T-47D breast was 20.2% (inactive); with BT-549 breast, 39% (inactive); in the test on MDA-MB-435 melanoma, 42.4% (inactive); in the test on SW-620 colon, 30.5% (inactive); in the test on MCF7 breast, 27.5% (inactive); with HCT-116 colon it was 19.4% (inactive). The values for the growth in the test with HCC-2998 colon and in the test with KM12 colon were 36.3% (inactive) and 28.1% (inactive), respectively.

Turning to `NC1=CC(=O)c2cccnc2C1=O`, the growth with T-47D breast is -34.4% (active); in the test with BT-549 breast it was 9.57% (active); with MDA-MB-435 melanoma it was -95.5% (active); in the test on SW-620 colon it was -80% (active); with MCF7 breast it was -55.5% (active); in the test with HCT-116 colon, -56.4% (active). Moreover, the growth is 59.9% (inactive) with HCC-2998 colon and 58.9% (inactive) in the test with KM12 colon.

`CN1CCN(c2ccc(Nc3ncc(C(N)=O)c(NCCCNC(=O)C4CCC4)n3)cc2)CC1`: the growth in the test with T-47D breast is 107% (inactive); in the test with BT-549 breast, 19.4% (inactive); with MDA-MB-435 melanoma, 66.9% (inactive); in the test with SW-620 colon, 70.9% (inactive); in the test with MCF7 breast, 48.9% (inactive); in the test with HCT-116 colon, 43.2% (inactive). Besides, the growth in the test on HCC-2998 colon is 85.6% (inactive); in the test with KM12 colon, 82.1% (inactive).

With `COc1cc(NC2CCCCC2O)c2nc(-c3ccc(Cl)cc3)ccc2c1` (stereo not drawn), the growth was 78.5% (inactive) and 86.5% (inactive) with T-47D breast; 108% (inactive) and 97.5% (inactive) with BT-549 breast; 68.4% (inactive) and 86.5% (inactive) in the test with MDA-MB-435 melanoma; 78.9% (inactive) and 86.7% (inactive) with SW-620 colon; 51.8% (inactive) and 59.4% (inactive) in the test on MCF7 breast; 69.6% (inactive) and 77.2% (inactive) with HCT-116 colon. Besides, the growth in the test on HCC-2998 colon is 91.8% (inactive) and 93% (inactive); with KM12 colon, 54.9% (inactive) and 68.3% (inactive).

On to `O=C(Oc1ccc(CO[N+](=O)[O-])cc1)c1ccccc1`, for which the growth is -37.4% (active) in the test on T-47D breast; -97% (active) with BT-549 breast; -94% (active) in the test with MDA-MB-435 melanoma; -56.8% (active) with SW-620 colon; -54.4% (active) with MCF7 breast; -86.2% (active) with HCT-116 colon. In addition, the growth was -81.9% (active) in the test with HCC-2998 colon and -78.9% (active) with KM12 colon.

For `COc1cc(/C=C2\CCC/C(=C\c3cc(CN4CCCC4)c(O)c(OC)c3)C2=O)cc(CN2CCCC2)c1O`, the growth in the test on T-47D breast was 95.9% (inactive); with BT-549 breast, 49.2% (inactive); in the test with MDA-MB-435 melanoma it was 8.88% (active); with SW-620 colon, 25.8% (inactive); with MCF7 breast it was 14.3% (inactive); with HCT-116 colon, -34.5% (active). Also, the growth in the test with HCC-2998 colon was 52.3% (inactive); in the test with KM12 colon it was 11.9% (inactive).

Regarding `O=C1C(c2c[nH]c3ccccc23)=C(c2coc3cc(Br)ccc23)C(=O)N1O`, the growth was 77.5% (inactive) with T-47D breast; 103% (inactive) in the test on BT-549 breast; 103% (inactive) with MDA-MB-435 melanoma; 102% (inactive) with SW-620 colon; 80.6% (inactive) with MCF7 breast; 96.7% (inactive) with HCT-116 colon. In the test on KM12 colon, the growth is 97.9% (inactive).
